Consider 19 sequences from the supplement of paper PMC10338343.

Assay [1] deals with MILI (PIWIL2) piRISC loaded with L1MC piRNA (26 nt). The experiment in a line: pre-steady-state target cleavage rate (min^-1); guide: L1MC piRNA 5'p-UAACUAAAUACUAUGCAAGCUGUAGG; higher = faster piRNA-guided slicing of the target. In a few lines: (§1)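 The pre-steady-state cleavage rate was calculated from a burst-and-steady-state fit. Data came from Cleave-'n-Seq, in which […] transcribed, DNA-blocked target RNA library was mixed with 1 nM active affinity-purified piRISC carrying one synthetic guide, with or without 500 nM GTSF1 partner protein, in HEPES–potassium acetate buffer at 33 °C for 0–8 or 0–960 min. Uncleaved targets were sequenced and normalised to depth and to weakly complementary targets, three trials were pooled, and k3 was capped at 0.0001 min^-1.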

The subject of assay [2] is EfPiwi piRISC loaded with L1MC piRNA (26 nt). The assay can be described thus: pre-steady-state target cleavage rate (min^-1); auxiliary factor: 500 nM Ephydatia muelleri Gtsf1; guide: L1MC piRNA 5'p-UAACUAAAUACUAUGCAAGCUGUAGG; MIWI and MILI are mouse PIWI proteins and EfPiwi is from a freshwater sponge; tags in brackets are library labels; higher = faster piRNA-guided slicing of the target. In a few lines: as §1
[3] abbreviates: auxiliary factor: 500 nM mouse GTSF1.
The mark [4] stands for this setting: auxiliary factor: none (no GTSF1).

± gives the standard deviation.

For UCCUGGAUGCGCUUGCAUAGUAUUUAGUUA, the “pre-steady-state target cleavage rate” value turned out to be 0.239 ± 0.016 in assay [1] (setting [3]), 0.0108 ± 0.0028 in assay [1] (setting [4]) and 0.0286 ± 0.0065 in assay [2].

As for UCCUGGAUGAGGUUGCAUAGUAAUUAGUUA, the “pre-steady-state target cleavage rate” value in assay [1] (setting [3]) stood at 0.117 ± 0.032; in assay [1] (setting [4]), 0.00411 ± 0.0022; in assay [2], 0.00522 ± 0.003.

For the sequence UCCUCCUACAGCUGGCAUAGUAUUUAGUUA, the “pre-steady-state target cleavage rate” value came to 0.294 ± 0.02 in assay [1] (setting [3]), 0.00732 ± 0.0023 in assay [1] (setting [4]) and 0.0728 ± 0.02 in assay [2].

Regarding UCCUGGAUGAGCUUGCAUAGUAAUUUAGUUA, the “pre-steady-state target cleavage rate” value in assay [1] (setting [3]) was found to be 0.0721 ± 0.0082; in assay [1] (setting [4]), 0.00789 ± 0.0023; in assay [2], 0.00357 ± 0.0029.

In the case of UCCUGGAUCAGCUUGCAUAGUAUUUAGAAA, the “pre-steady-state target cleavage rate” value stood at 0.138 ± 0.022 in assay [1] (setting [3]), 0.00292 ± 0.0023 in assay [1] (setting [4]) and 0.00346 ± 0.0016 in assay [2].

As to UCCUGGAUGAGCUUGCAUAGUAUUUAGUAA, the figures for the “pre-steady-state target cleavage rate” value in assay [1] (setting [3]), in assay [1] (setting [4]) and in assay [2] were 0.218 ± 0.019, 0.00773 ± 0.0026 and 0.00367 ± 0.0022, respectively.

UCCUCCUUCAGCUUGCAUAGUAUUUAGUAA: the results for the “pre-steady-state target cleavage rate” value in assay [1] (setting [3]), in assay [1] (setting [4]) and in assay [2] were 0.228 ± 0.021, 0.00401 ± 0.0018 and 0.012 ± 0.005, respectively.

With UCCUGGUUGAGCUUGCAUAGUAUUUAGUUA, the “pre-steady-state target cleavage rate” value in assay [1] (setting [3]) turned out to be 0.179 ± 0.017; in assay [1] (setting [4]), 0.0113 ± 0.0033; in assay [2] it was 0.0176 ± 0.0053.

UCCUGGAUGUCCUGGCAUAGUAUUUAGUUA: the “pre-steady-state target cleavage rate” value in assay [1] (setting [3]) stood at 0.066 ± 0.013; in assay [1] (setting [4]), 0.00414 ± 0.0026; in assay [2], 0.0055 ± 0.0047.

For the sequence UCCUGGUAGUCCUUGCAUAGUAUUUAGUUA, the “pre-steady-state target cleavage rate” value in assay [1] (setting [3]) amounted to 0.126 ± 0.018; in assay [1] (setting [4]) it was 0.00932 ± 0.003; in assay [2] it was 0.00556 ± 0.0026.

For UCCUCCUUCAGCUUGCAUAGUAUUUUGUUA, the “pre-steady-state target cleavage rate” value was 0.139 ± 0.021 in assay [1] (setting [3]), 0.00287 ± 0.002 in assay [1] (setting [4]) and 0.00463 ± 0.0027 in assay [2].

Turning to UCCUCCUACAGCUUGCAUAGUUUUAGUUA, the results for the “pre-steady-state target cleavage rate” value in assay [1] (setting [3]), in assay [1] (setting [4]) and in assay [2] were 0.0249 ± 0.0085, 0.0026 ± 0.0026 and 0.00276 ± 0.0023, respectively.

For the sequence UCCUGGAACAGCUAGCAUAGUAUUUAGUUA, the “pre-steady-state target cleavage rate” value in assay [1] (setting [3]) was 0.242 ± 0.019; in assay [1] (setting [4]), 0.00629 ± 0.0023; in assay [2] it was 0.015 ± 0.0041.

In the case of UCCUGGUACUGCUUGCAUAGUAAUUAGUUA, the “pre-steady-state target cleavage rate” value came out at 0.169 ± 0.031 in assay [1] (setting [3]), 0.00575 ± 0.0025 in assay [1] (setting [4]) and 0.114 ± 0.043 in assay [2].

As to UCCUCCUACAGCUUGCAUAGAUAUUUAGUUA, the “pre-steady-state target cleavage rate” value in assay [1] (setting [3]) worked out at 0.0178 ± 0.0058; in assay [1] (setting [4]) it was 0.00345 ± 0.0022; in assay [2], 0.00501 ± 0.0032.

Consider UCCUGGAUGUGCUUCAUAGUAUUUAGUUA, for which the entries for the “pre-steady-state target cleavage rate” value in assay [1] (setting [3]), in assay [1] (setting [4]) and in assay [2] were 0.046 ± 0.01, 0.00455 ± 0.002 and 0.00929 ± 0.0056, respectively.

As for UCCUGCAUGAGCUUGCAUAGUAUUUAGUAA, the results for the “pre-steady-state target cleavage rate” value in assay [1] (setting [3]), in assay [1] (setting [4]) and in assay [2] were 0.234 ± 0.024, 0.00554 ± 0.0022 and 0.0061 ± 0.0025, respectively.

Consider UCCUCCAACAGCUUGCAUUGUAUUUAGUUA, for which the “pre-steady-state target cleavage rate” value came to 0.257 ± 0.018 in assay [1] (setting [3]), 0.00746 ± 0.0023 in assay [1] (setting [4]) and 0.0205 ± 0.0058 in assay [2].

For the sequence UCCUGGAUGAGCUUGCAUAGUAAUUAGUUA, the “pre-steady-state target cleavage rate” value in assay [1] (setting [3]) came out at 0.184 ± 0.018; in assay [1] (setting [4]), 0.00598 ± 0.0024; in assay [2], 0.0154 ± 0.0044.
